Source: PubChem BioAssay (NCATS)
Inconclusive results are not listed. Where a call stands in place of a potency, no number is given. Activity calls are given as the source filed them. Calls come from the whole dose curve; as a rule, active = well fitted activation curve with a large enough effect; inconclusive = small, poorly fitted or top-dose-only effect; inactive = flat fitted curve, though single readings scatter.

Biological target: D(1A) dopamine receptor (Homo sapiens) (UniProt P21728)
Assay: HTS Assay for Allosteric Agonists of the Human D1 Dopamine Receptor: Primary Screen for Agonists (AID 488981)
Conditions: Inducible HEK293 T-REx D1 cells, calcium-flux fluorescence, 180 s kinetic; series mostly up to 41.8 µM
Text: Dopamine receptors (DARs) are involved in the etiology and/or therapy of a number of neuropsychiatric and endocrine disorders. For instance, all receptor-based antiparkinsonian drugs work via stimulating the […] DAR subtype whereas all FDA-approved antipsychotic agents are antagonists of this receptor. […] There are three different types of allosteric modulators that we are seeking, two of which will stimulate or augment receptor signaling, allosteric agonists and potentiators, while the third, allosteric antagonists, will attenuate receptor signaling. The present primary screening assay measures compound agonism by tracking calcium flux in a […], inducible Hek293 Trex D1 cell line.
Freshly passaged cells are plated in 1536 well black, clear bottom plates at a density of 4000 cells/well in 3 ul of complete media containing 1x tetracycline inducer. After an overnight incubation at 30 C in 5% CO2, cells are loaded with 2 ul of the no wash Calcium Assay Kit (ABD Bioquest) and incubated at room temperature for 30 to 90 minutes. A 10 cycle (1 second/cycle) baseline measurement is taken and then the FDSS online 1536 pintool delivers 23 nl of compound library (as well as dopamine controls) to the plate. The plate is measured for kinetically at 1 cycle/sec for 180 seconds and is considered to be the agonist portion of the assay (eg, compounds which activate a positive calcium response during this portion are flagged as potential agonists). Following the 180 second read, 1 ul of an EC20 of dopamine is delivered by an onboard pipette head. Measurements are taken kinetically for an additional 180 seconds.
Potency is the fitted concentration of half-maximal effect.

Chain of D(1A) dopamine receptor (Homo sapiens) (P21728 whole entry, looked up): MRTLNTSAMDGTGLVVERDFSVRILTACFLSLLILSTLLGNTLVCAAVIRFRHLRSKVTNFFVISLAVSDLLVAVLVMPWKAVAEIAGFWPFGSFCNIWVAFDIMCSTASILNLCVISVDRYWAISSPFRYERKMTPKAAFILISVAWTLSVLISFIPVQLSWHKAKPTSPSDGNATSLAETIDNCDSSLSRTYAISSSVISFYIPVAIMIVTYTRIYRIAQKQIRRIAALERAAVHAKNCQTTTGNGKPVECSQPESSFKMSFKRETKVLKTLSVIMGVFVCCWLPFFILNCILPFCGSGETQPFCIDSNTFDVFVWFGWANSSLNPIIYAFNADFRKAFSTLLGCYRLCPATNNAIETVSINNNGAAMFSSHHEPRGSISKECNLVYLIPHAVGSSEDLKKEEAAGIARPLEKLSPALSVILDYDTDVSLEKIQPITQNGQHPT

Question: For CCCCNC(=O)NS(=O)(=O)c1ccc(C)cc1, which Potency is on record?
Answer: inactive

Question: NCCCNCCSP(=O)(O)O was tested. Which Potency did it give?
Answer: inactive

Question: For NC(N)=N/N=C/c1c(Cl)cccc1Cl, which Potency is on record?
Answer: inactive

Question: CN=C(NC#N)NCCSCc1nc[nH]c1C was tested. Which Potency did it give?
Answer: inactive

Question: For C[N+](C)(C)CCOC(N)=O, which Potency is on record?
Answer: inactive

Question: c1ccc2c(c1)CCCC2C1=NCCN1 (stereo not given) was tested. Which Potency did it give?
Answer: inactive

Question: Which Potency does the source give for CCCNC(C)C(=O)Nc1ccccc1C (stereo not given) here?
Answer: inactive

Question: CCN(CC)CC(=O)Nc1c(C)cccc1C was tested. Which Potency did it give?
Answer: inactive

Question: With Cc1ccc(/C(=C\CN2CCCC2)c2ccccn2)cc1 as the compound, how does the Potency read?
Answer: inactive

Question: c1cnc(N2CCN(Cc3ccc4c(c3)OCO4)CC2)nc1 was tested. Which Potency did it give?
Answer: inactive

Question: Nc1nc(N)c2nc(-c3ccccc3)c(N)nc2n1 was tested. Which Potency did it give?
Answer: inactive

Question: How did the Potency turn out when CCCN(CCC)CCc1cccc2c1CC(=O)N2 was run?
Answer: inactive

Question: With CC(C)NNC(=O)c1ccncc1 as the compound, how does the Potency read?
Answer: inactive

Question: CCCCCCCC/C=C\CCCCCCCC(=O)NCc1ccc(O)c(OC)c1 was tested. Which Potency did it give?
Answer: inactive

Question: For NC(=O)N1c2ccccc2C=Cc2ccccc21, which Potency is on record?
Answer: inactive

Question: For CN1C[C@H](C(=O)N[C@]2(C)O[C@@]3(O)[C@@H]4CCCN4C(=O)[C@H](Cc4ccccc4)N3C2=O)C[C@@H]2c3cccc4[nH]cc(c34)C[C@H]21, which Potency is on record?
Answer: inactive

Question: With CC(C)NCC(O)c1cc(O)cc(O)c1 (stereo not given) as the compound, how does the Potency read?
Answer: inactive

Question: Which Potency does the source give for CN1CCN(CC(=O)N2c3ccccc3C(=O)Nc3cccnc32)CC1 here?
Answer: inactive

Question: Which Potency does the source give for CCn1cc(C(=O)O)c(=O)c2cc3c(cc21)OCO3 here?
Answer: inactive

Question: For CN1C(=O)CC[C@H]1c1cccnc1, which Potency is on record?
Answer: inactive

Question: Which Potency does the source give for CC(=O)[C@]1(O)Cc2c(O)c3c(c(O)c2[C@@H](O[C@H]2C[C@H](N)[C@H](O)[C@H](C)O2)C1)C(=O)c1ccccc1C3=O here?
Answer: 11.2 µM (active)

Question: COCCOC(=O)C1=C(C)NC(C)=C(C(=O)OC(C)C)C1c1cccc([N+](=O)[O-])c1 (stereo not given) was tested. Which Potency did it give?
Answer: inactive

Question: With CN(C)C(=O)Oc1ccc[n+](C)c1 as the compound, how does the Potency read?
Answer: inactive

Question: With COc1cc(C(=O)OCCCN2CCCN(CCCOC(=O)c3cc(OC)c(OC)c(OC)c3)CC2)cc(OC)c1OC as the compound, how does the Potency read?
Answer: inactive

Question: How did the Potency turn out when C[C@]12C=CC(=O)C=C1CC[C@H]1[C@@H]3C[C@@H](O)[C@](O)(C(=O)CO)[C@@]3(C)C[C@H](O)[C@@]12F was run?
Answer: inactive

Question: With COC(=O)[C@H]1[C@H]2C[C@@H]3c4[nH]c5cc(OC)ccc5c4CCN3C[C@H]2C[C@@H](OC(=O)c2cc(OC)c(OC)c(OC)c2)[C@@H]1OC as the compound, how does the Potency read?
Answer: inactive

Question: CCN1CCC[C@H]1CNC(=O)c1c(O)c(Cl)cc(Cl)c1OC was tested. Which Potency did it give?
Answer: inactive

Question: Cc1ccc(Cl)c(Nc2ccccc2C(=O)O)c1Cl was tested. Which Potency did it give?
Answer: inactive

Question: How did the Potency turn out when Nc1ncn([C@@H]2O[C@H](CO)[C@@H](O)[C@H]2O)c(=O)n1 was run?
Answer: inactive

Question: How did the Potency turn out when CC1=C(C)C(=O)C(CCCCC#CCCCC#CCO)=C(C)C1=O was run?
Answer: inactive

Question: How did the Potency turn out when CNC1(C)C2CCC(C2)C1(C)C (stereo not given) was run?
Answer: inactive

Question: How did the Potency turn out when O=C(O)CN(CCOCCOCCN(CC(=O)O)CC(=O)O)CC(=O)O was run?
Answer: inactive

Question: O=c1[nH]c(=O)n([C@H]2C[C@H](O)[C@@H](CO)O2)cc1Br was tested. Which Potency did it give?
Answer: inactive

Question: For O=C(O)CCCCCCCC(=O)O, which Potency is on record?
Answer: inactive

Question: For CN(C)CCOC(=O)COc1ccc(Cl)cc1, which Potency is on record?
Answer: inactive

Question: With CC(=O)OC(C)C[N+](C)(C)C (stereo not given) as the compound, how does the Potency read?
Answer: inactive

Question: For CN(C)CCN(Cc1cccs1)c1ccccn1, which Potency is on record?
Answer: inactive

Question: How did the Potency turn out when CC(=O)Nc1nnc(S(N)(=O)=O)s1 was run?
Answer: inactive

Question: Which Potency does the source give for CCOC(=O)c1cnc2c(cnn2CC)c1NN=C(C)C here?
Answer: inactive

Question: How did the Potency turn out when O=C(O)CN(CCN(CC(=O)O)CC(=O)O)CCN(CC(=O)O)CC(=O)O was run?
Answer: inactive
